# In PubChem BioAssay:
# Several values for one entry are separate records, joined by “and”; a condition that tells them apart may be missing. Equal entries are not always repeated. Results filed as inconclusive are left out. For some assays here: Results with a measured potency or affinity are listed apart. Activity calls are given as the source filed them. Unless noted, no rule for the calls is given here.
# Legend:
# [1] = polyglutamine-triggered caspase-3 activation inhibitors, cell-based (AID 1583); conditions: polyglutamine-induced caspase-3 activation, cell assay; stronger effect = higher value;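 tested at 10 µM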
# [2] = suppressors of polyQ aggregation in yeast, 75Q-TubU reporter (AID 1593); conditions: Yeast 75Q polyglutamine aggregation reporter
# [3] = rescue of polyQ-huntingtin neuronal dysfunction in worms, whole organism, C. elegans mechanosensory neurons, N-terminal huntingtin (AID 1599); conditions: touch response, stronger effect = higher value
# [4] = inhibitors of mitochondrial cytochrome c release, biochemical, purified mitochondria (AID 1603); conditions: stronger effect = lower value;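 also: mouse liver mitochondria challenged with calcium chloride; signal normalized to the plate average as 100%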
# [5] = inhibitors of polyQ protein aggregation (AID 1604); conditions: polyglutamine-induced protein aggregation inhibition assay; stronger effect = higher value; tested at 2.5 µM
# [6] = enhancers of glutamate uptake in motor neurons, MN-1 cell line (AID 1612); conditions: MN-1 motor neuron cells, stronger effect = higher value;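 also: tested at 1 µM final; 0% = mean of DMSO vehicle wells on each plate; positive means more glutamate uptake than control and negative means less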
# [7] = reducers of polyQ inclusions in PC12 cells, cell-based, NGF-treated PC12, GFPQ80 (AID 1614); conditions: PC12 NGF-treated GFP-polyQ80 inclusion reduction;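 also: lower means fewer inclusions and 0 means no inclusions at all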
# [8] = suppressors of polyglutamine aggregation in yeast, 75Q-TubH (AID 1616); conditions: S. cerevisiae 75Q-TubH polyglutamine aggregation suppression; stronger effect = higher value
# [9] = target: 6-phosphogluconate dehydrogenase, decarboxylating (Homo sapiens) (UniProt P52209); assay: 6PGD enzyme inhibitors, primary screen, biochemical, human, recombinant enzyme, NADPH absorbance (AID 1159550;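 active = at least 20% inhibition of 6-phosphogluconate dehydrogenase activity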); conditions: recombinant 6PGD, NADPH absorbance 341 nm; at 10 µM; stronger effect = higher value
# [10] = differential killing of epithelial or mesenchymal cells, primary screen, imaging, PC-3E GFP, TEM4-18 mCherry, co-culture (AID 1345086;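 active = compounds killing one labelled cell type while sparing the other, by normalised counts and ratio limits, not self-fluorescent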;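 as to all read-outs here: cells exposed to compound for 72 h before imaging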;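 as to red/green cell ratio (normalised): normalised mesenchymal count divided by normalised epithelial count so high means epithelial killing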); conditions: imaging cell counts, at 1 µM; for red/green cell ratio (normalised): actives lie on both sides
# [11] = sensitizers of A549 cells to miR-34 induction, primary screen, imaging, A549 dox-inducible miR-34, nuclei and caspase counts (AID 1347080;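 active = compounds whose cell count with miR-34 switched on is under 0.7 times the count with it off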); conditions: A549 miR-34 inducible, Hoechst nuclei count, 48 h
# [12] = target: NAD(+) hydrolase SARM1 (Homo sapiens) (UniProt Q6SZW1); assay: SARM1 TIR NADase inhibitors, cell lysate, NAD-Glo luminescence (AID 1508614;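 active = compound whose remaining NAD level is above about 45 nM, limit read from the data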;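 also: higher remaining NAD means stronger inhibition of SARM1 NADase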); conditions: SAM-TIR HEK293T lysate NADase, at 1 µM, stronger effect = higher value
# [13] = target: Mitogen-activated protein kinase 7 (Homo sapiens) (UniProt Q13164); assay: ERK5 transactivation activators in reporter cells, primary screen, cell-based, HTS (AID 1508626;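 active = luciferase signal above three times the same-plate solvent-only control wells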;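 also: luciferase driven by Gal4-ERK5 fusion binding five Gal4 sites before minimal TATA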); conditions: HeLa Gal4-ERK5 transactivation, 18 h, at 5 µM, stronger effect = higher value
# [14] = liver-stage malaria parasite growth inhibition, primary screen, cell-based, HepG2, luciferase luminescence, HepG2 viability (AID 624349; in the data active = parasite load remaining mostly below about 12%, no sharp cut-off; inactive = mostly above about 10%;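 also: 100% = mean of DMSO negative control wells on the same plate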); conditions: P. berghei liver stage in HepG2, luciferase luminescence, concentration not given here; parasite load remaining: stronger effect = lower value; viability: measured here: HepG2 viability without parasites
# [15] = target: ATP-dependent translocase ABCB1 (Homo sapiens) (UniProt P08183); assay: MDR1 (ABCB1) efflux transporter inhibition, cell-based (AID 377; in the data active = fluorescence slope change above about 50%); conditions: MDR1-expressing cells, fluorescent substrate accumulation slope; stronger effect = higher value; concentration not given here
# [16] = hESC survival regulators, cell-based (AID 493140); conditions: human embryonic stem cell survival screen; stronger effect = higher value;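 also: cells exposed to compounds for four days before counting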
# [17] = tested on: Aerobactin synthetase IucA (Klebsiella pneumoniae hvKP1); assay: Biochemical IucA enzyme inhibition primary screen of the Spectrum library (AID 1346200); conditions: malachite green pyrophosphate, A620, at 8 µM, stronger effect = lower value;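 also: 100% = wells without compound and 0% = wells lacking enzyme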
# [18] = circadian clock period modulators, cell-based, LOPAC library, luminescence reporter (AID 2774); conditions: circadian reporter cells, at 7 µM, actives lie on both sides;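 also: values are relative to mean of DMSO wells on each plate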
# [19] = tested on: Hepatitis C virus NS3 helicase; assay: HCV NS3 helicase inhibitors, primary screen, biochemical, fluorescence polarization, LOPAC1280 library (AID 687035; in the data active = inhibition above about 37%); conditions: Purified HCV NS3 helicase, Cy5-dT15 ssDNA binding fluorescence polarization; stronger effect = higher value; concentration not given here
# [20] = Cy5 fluorescence quenching or enhancement artefacts, artefact control for HCV NS3 helicase inhibitor project, biochemical, LOPAC1280 (AID 687037); conditions: Cy5-DNA-NS3h complex fluorescence interference counterscreen
# [21] = tested on: Aerobactin synthetase IucA (Klebsiella pneumoniae); assay: IucA aerobactin synthetase inhibitors, biochemical, Tocris library, absorbance (AID 1345561); conditions: purified IucA enzyme assay, absorbance (OD) read-out; stronger effect = lower value; concentration not given here;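 also: 100% = enzyme without compound and 0% = no enzyme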
# [22] = tested on: Aerobactin synthetase IucA (Klebsiella pneumoniae, hypervirulent); assay: IucA enzyme inhibition, biochemical, LOPAC library, absorbance readout (AID 1346212); conditions: IucA enzyme assay, absorbance (OD) readout; stronger effect = lower value; concentration not given here;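 also: 100% = no compound wells and 0% = no enzyme wells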
# [23] = phospholipid biosynthesis inhibitors in animal cells, primary screen, cell-based, LOPAC library, screen 4 (AID 1347384); conditions: phospholipid biosynthesis inhibition screen, at 10 µM
# [24] = viability rescue of complex I mutant cybrids, primary screen, cell-based, galactose medium, ATP luminescence (AID 1645843;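 active = z-score of at least 1.8 in each of two replicates, scored against plate mean and spread of sample wells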;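 also: positive z means more ATP and so rescue of galactose-driven cybrid death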); conditions: complex I mutant cybrid cells, 72 h, stronger effect = higher value
# [25] = survival rescue of mitochondrial mutant cells in low glucose, primary screen, MELAS cybrids, Rieske KO mouse fibroblasts, CellTiter-Glo (AID 1508586;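 active = mean z-score across replicates of 1.96 or higher in either the MELAS or the Rieske mutant cell line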;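 also: z relative to plate mean and SD of compound and empty wells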)
# [26] = measured here: epithelial PC-3E GFP cell survival
# [27] = measured here: mesenchymal TEM4-18 mCherry cell survival
# [28] = measured here: relative caspase fold change +Dox/-Dox
# [29] = measured here: total cells with miR-34 induction, stronger effect = lower value
# [30] = measured here: total cells without miR-34 induction
# Mitogen-activated protein kinase 7 (Homo sapiens), sequence (Q13164 whole entry, looked up, the tested form may be a part): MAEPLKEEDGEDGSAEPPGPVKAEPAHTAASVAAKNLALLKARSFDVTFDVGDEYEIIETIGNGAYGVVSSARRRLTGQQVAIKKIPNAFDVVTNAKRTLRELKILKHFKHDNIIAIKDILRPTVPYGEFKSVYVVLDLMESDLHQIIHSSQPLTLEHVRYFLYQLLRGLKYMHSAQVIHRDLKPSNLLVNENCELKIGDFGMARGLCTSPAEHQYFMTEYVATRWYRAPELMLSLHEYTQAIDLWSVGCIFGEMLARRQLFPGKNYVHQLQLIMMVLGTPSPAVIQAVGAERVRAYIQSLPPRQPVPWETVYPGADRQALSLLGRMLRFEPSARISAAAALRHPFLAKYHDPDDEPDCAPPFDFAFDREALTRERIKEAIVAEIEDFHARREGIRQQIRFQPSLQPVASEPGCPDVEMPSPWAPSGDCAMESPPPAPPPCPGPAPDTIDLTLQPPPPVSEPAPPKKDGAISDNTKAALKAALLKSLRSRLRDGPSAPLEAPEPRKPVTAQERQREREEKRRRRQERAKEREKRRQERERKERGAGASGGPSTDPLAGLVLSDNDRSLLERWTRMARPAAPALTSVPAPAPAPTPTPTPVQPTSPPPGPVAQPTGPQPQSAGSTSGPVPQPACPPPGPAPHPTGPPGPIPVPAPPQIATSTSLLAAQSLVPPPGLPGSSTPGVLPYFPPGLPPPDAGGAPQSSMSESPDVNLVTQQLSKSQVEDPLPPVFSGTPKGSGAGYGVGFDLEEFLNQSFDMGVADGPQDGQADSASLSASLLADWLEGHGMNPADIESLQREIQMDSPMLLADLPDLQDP
# 6-phosphogluconate dehydrogenase, decarboxylating (Homo sapiens), sequence (P52209 whole entry, looked up): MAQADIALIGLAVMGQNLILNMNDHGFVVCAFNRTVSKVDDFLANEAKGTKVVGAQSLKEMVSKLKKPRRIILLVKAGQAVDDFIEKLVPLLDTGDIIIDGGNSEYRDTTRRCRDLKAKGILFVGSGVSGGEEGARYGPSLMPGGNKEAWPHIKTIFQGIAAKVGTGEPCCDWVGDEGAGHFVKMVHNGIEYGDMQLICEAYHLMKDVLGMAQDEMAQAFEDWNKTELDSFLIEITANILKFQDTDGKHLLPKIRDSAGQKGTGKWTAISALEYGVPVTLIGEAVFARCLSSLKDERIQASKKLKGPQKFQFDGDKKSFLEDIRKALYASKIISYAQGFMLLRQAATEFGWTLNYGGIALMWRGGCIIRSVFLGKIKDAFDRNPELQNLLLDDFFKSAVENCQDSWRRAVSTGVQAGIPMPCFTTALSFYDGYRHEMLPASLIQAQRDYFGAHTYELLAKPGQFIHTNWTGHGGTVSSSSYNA
# NAD(+) hydrolase SARM1 (Homo sapiens), sequence (Q6SZW1 whole entry, looked up, the tested form may be a part): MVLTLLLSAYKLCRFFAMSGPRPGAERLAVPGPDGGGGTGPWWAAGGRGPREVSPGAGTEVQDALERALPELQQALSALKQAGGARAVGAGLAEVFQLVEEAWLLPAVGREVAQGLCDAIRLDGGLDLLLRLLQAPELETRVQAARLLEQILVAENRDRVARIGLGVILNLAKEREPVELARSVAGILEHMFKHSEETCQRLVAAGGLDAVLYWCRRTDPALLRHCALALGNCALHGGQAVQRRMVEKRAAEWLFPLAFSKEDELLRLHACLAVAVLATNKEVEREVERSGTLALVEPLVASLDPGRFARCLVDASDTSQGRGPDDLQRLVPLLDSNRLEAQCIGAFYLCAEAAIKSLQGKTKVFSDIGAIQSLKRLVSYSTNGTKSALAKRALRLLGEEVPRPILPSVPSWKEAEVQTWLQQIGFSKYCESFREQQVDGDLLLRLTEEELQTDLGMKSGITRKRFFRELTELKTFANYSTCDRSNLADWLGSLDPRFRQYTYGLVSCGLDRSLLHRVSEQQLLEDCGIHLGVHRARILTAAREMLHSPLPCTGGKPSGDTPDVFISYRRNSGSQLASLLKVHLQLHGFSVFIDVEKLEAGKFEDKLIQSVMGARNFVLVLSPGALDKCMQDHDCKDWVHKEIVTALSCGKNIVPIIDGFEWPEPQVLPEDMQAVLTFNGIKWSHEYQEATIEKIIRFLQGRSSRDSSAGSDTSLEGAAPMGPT
# ATP-dependent translocase ABCB1 (Homo sapiens), sequence (P08183 whole entry, looked up): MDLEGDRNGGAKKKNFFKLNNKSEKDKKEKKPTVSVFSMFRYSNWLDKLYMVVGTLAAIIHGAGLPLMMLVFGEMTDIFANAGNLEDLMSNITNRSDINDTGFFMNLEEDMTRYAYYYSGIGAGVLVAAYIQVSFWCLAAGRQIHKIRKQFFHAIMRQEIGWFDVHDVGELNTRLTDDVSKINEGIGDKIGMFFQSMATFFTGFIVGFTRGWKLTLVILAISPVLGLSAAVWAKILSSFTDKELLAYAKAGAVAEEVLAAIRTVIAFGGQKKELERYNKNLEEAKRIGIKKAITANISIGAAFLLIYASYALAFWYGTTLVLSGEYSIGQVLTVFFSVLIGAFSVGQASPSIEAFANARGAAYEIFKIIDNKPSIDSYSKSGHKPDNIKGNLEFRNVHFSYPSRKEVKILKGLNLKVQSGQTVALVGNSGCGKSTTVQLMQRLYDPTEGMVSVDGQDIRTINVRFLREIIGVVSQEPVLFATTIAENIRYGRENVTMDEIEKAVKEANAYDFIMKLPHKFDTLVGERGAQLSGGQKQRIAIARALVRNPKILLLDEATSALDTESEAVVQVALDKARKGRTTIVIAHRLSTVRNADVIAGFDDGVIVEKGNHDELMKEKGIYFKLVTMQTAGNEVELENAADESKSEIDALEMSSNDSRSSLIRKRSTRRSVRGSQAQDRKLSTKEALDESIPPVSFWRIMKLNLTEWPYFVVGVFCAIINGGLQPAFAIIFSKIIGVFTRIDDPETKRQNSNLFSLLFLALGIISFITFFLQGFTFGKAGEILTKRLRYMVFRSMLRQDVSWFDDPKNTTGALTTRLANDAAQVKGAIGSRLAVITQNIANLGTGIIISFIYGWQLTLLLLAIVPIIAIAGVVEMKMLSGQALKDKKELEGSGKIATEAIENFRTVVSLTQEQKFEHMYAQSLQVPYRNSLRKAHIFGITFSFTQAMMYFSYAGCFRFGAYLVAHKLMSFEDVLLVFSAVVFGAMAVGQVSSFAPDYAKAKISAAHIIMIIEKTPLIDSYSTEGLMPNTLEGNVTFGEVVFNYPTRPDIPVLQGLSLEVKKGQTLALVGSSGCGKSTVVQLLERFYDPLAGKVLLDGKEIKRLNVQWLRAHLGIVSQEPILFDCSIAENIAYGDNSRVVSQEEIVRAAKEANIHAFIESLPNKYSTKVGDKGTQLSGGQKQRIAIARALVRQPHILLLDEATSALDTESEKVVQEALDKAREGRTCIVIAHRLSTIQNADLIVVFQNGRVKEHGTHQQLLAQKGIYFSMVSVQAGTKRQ
compound,measurement,setting,value
C[C@@H]([C@H](O)c1ccccc1)N(C)C,inhibition,[1],-9.65%
same,score,[2],1.49
same,rescue above control,[3],-3.5
same,cytochrome c release ratio,[4],0.95
same,inhibition of aggregation,[5],81%
same,glutamate uptake change,[6],13.8%
same,inclusion score,[7],2
same,aggregation suppression score,[8],1.19
same,inhibition,[9],4.3% (inactive)
same,red/green cell ratio (normalised),[10],0.91 (inactive)
same,normalised cell number,[10]; [26],1.19
same,normalised cell number,[10]; [27],1.09
same,fold change,[11]; stronger effect = lower value,0.94 (inactive)
same,fold change,[11]; [28],0.912
same,cell count,[11]; [29],8870
same,cell count,[11]; [30],9440
same,remaining NAD,[12],10 nM (inactive)
same,luciferase signal,[13],108 AU (inactive)
C=C(C)[C@@H]1[C@H]2OC(=O)[C@@H]1[C@]1(O)C[C@H]3O[C@]34C(=O)O[C@H]2[C@]14C,inhibition,[1],-31.3%
same,score,[2],1.33
same,rescue above control,[3],6.9
same,cytochrome c release ratio,[4],0.8
same,inhibition of aggregation,[5],48.7%
same,glutamate uptake change,[6],1.09%
same,inclusion score,[7],2
same,aggregation suppression score,[8],1.46
same,inhibition,[9],2.77% (inactive)
same,red/green cell ratio (normalised),[10],1.08 (inactive)
same,normalised cell number,[10]; [26],0.99
same,normalised cell number,[10]; [27],1.06
same,luciferase signal,[13],76 AU (inactive)
C=CCc1cc(OC)c2c(c1OC)OCO2,inhibition,[9],-12.9% (inactive)
same,red/green cell ratio (normalised),[10],1.18 (inactive)
same,normalised cell number,[10]; [26],0.73
same,normalised cell number,[10]; [27],0.87
same,luciferase signal,[13],32 AU (inactive)
CCCCOC(=O)c1ccccc1C(=O)OCCCC,parasite load remaining,[14],68.9% (inactive)
same,viability,[14],91.7%
same,inhibition,[9],4.37% (inactive)
same,red/green cell ratio (normalised),[10],1.22 (inactive)
same,normalised cell number,[10]; [26],0.78
same,normalised cell number,[10]; [27],0.95
same,fold change,[11]; stronger effect = lower value,0.891 (inactive)
same,fold change,[11]; [28],1.43
same,cell count,[11]; [29],10600
same,cell count,[11]; [30],11900
same,remaining NAD,[12],10 nM (inactive)
same,luciferase signal,[13],76 AU (inactive)
N#C/C(=C\c1ccc(O)cc1)C(=O)O,inhibition,[1],-8.72%
same,score,[2],1.56
same,rescue above control,[3],-7.23
same,cytochrome c release ratio,[4],0.76
same,inhibition of aggregation,[5],-4.76%
same,glutamate uptake change,[6],12%
same,inclusion score,[7],2
same,aggregation suppression score,[8],1.17
same,inhibition,[9],0.31% (inactive)
same,red/green cell ratio (normalised),[10],0.79 (inactive)
same,normalised cell number,[10]; [26],1.25
same,normalised cell number,[10]; [27],0.99
same,luciferase signal,[13],144 AU (inactive)
COc1ccc2c(c1OC)C(=O)O[C@@H]2[C@H]1c2cc3c(cc2CCN1C)OCO3,fluorescence slope change,[15],159% (active)
same,survival,[16],7.17 (inactive)
same,parasite load remaining,[14],124% (inactive) and 81.5% (inactive) and 40.1% (inactive)
same,viability,[14],101% and 75.4% and 98.1%
same,inhibition,[9],6.9% (inactive)
same,red/green cell ratio (normalised),[10],1.06 (inactive)
same,normalised cell number,[10]; [26],1.07
same,normalised cell number,[10]; [27],1.13
same,fold change,[11]; stronger effect = lower value,0.884 (inactive)
same,fold change,"[11]; stronger effect = lower value, cell number ratio, induced over uninduced",0.838 (inactive)
same,fold change,[11]; [28],1.51 and 2.25
same,cell count,[11]; [29],8490 and 11200
same,cell count,[11]; [30],10100 and 12700
same,remaining NAD,[12],10 nM (inactive)
same,luciferase signal,[13],84 AU (inactive)
NCC(N)C(=O)c1ccccc1 (stereo unspecified),inhibition,[9],-14.8% (inactive)
same,activity remaining,[17],109% (inactive)
Oc1c(Cl)c(Cl)c(Cl)c(Cl)c1Cl,inhibition,[9],4.09% (inactive)
same,red/green cell ratio (normalised),[10],0.88 (inactive)
same,normalised cell number,[10]; [26],1.25
same,normalised cell number,[10]; [27],1.1
same,luciferase signal,[13],480 AU (active)
C/C=C(/C)C(=O)O[C@H]1CC[C@@]2(C)[C@@H]3CC[C@H]4[C@]5(O)C[C@H](O)[C@@]6(O)[C@@H](CN7C[C@@H](C)CC[C@H]7[C@@]6(C)O)[C@]5(O)C[C@@]42O[C@]13O,inhibition,[1],-10.4%
same,score,[2],1.23
same,rescue above control,[3],6.62
same,cytochrome c release ratio,[4],0.66
same,inhibition of aggregation,[5],73.8%
same,glutamate uptake change,[6],7.49%
same,inclusion score,[7],2
same,aggregation suppression score,[8],1.05
same,inhibition,[9],-10.1% (inactive)
same,red/green cell ratio (normalised),[10],0.76 (inactive)
same,normalised cell number,[10]; [26],1.31
same,normalised cell number,[10]; [27],1
same,activity remaining,[17],98.9% (inactive)
same,luciferase signal,[13],96 AU (inactive) and 56 AU (inactive)
O=[N+]([O-])c1cc(O)c(O)c([N+](=O)[O-])c1,inhibition,[1],-6.91%
same,score,[2],1.27
same,rescue above control,[3],-7.14
same,cytochrome c release ratio,[4],0.96
same,inhibition of aggregation,[5],80.3%
same,glutamate uptake change,[6],-10%
same,inclusion score,[7],2
same,aggregation suppression score,[8],1.02
same,period change,[18],0.035 h (inactive)
same,inhibition,[19],1% (inactive)
same,fluorescence ratio (interference),[20],1 (inactive)
same,inhibition,[9],-7.64% (inactive)
same,remaining activity,[21],95.2% (inactive)
same,activity remaining,[17],110% (inactive)
same,remaining activity,[22],97% (inactive)
same,fold change,[11]; stronger effect = lower value,1.02 (inactive) and 0.929 (inactive)
same,fold change,[11]; [28],1.32 and 0.849
same,cell count,[11]; [29],9880 and 8690
same,cell count,[11]; [30],9680 and 9350
same,outcome,[23],inactive
same,z-score,[24],0.815 (inactive) and 1.17 (inactive)
COc1cc2c(c(OC)c1OC)-c1ccc(O)c(=O)cc1[C@@H](NC(C)=O)CC2,inhibition,[9],7.64% (inactive)
same,activity remaining,[17],120% (inactive)
O=C1CCCN1CC#CCN1CCCC1,inhibition,[1],17.7%
same,score,[2],1.21
same,rescue above control,[3],3.59
same,cytochrome c release ratio,[4],0.97
same,inhibition of aggregation,[5],79.6%
same,glutamate uptake change,[6],5.01%
same,inclusion score,[7],1
same,aggregation suppression score,[8],1.3
same,period change,[18],0.015 h (inactive)
same,parasite load remaining,[14],75.3% (inactive) and 41.2% (inactive)
same,viability,[14],88.4% and 99%
same,inhibition,[19],-4% (inactive)
same,fluorescence ratio (interference),[20],0.9 (inactive)
same,inhibition,[9],-3.4% (inactive)
same,remaining activity,[21],92.7% (inactive)
same,activity remaining,[17],119% (inactive)
same,remaining activity,[22],119% (inactive)
same,fold change,[11]; stronger effect = lower value,1.1 (inactive) and 0.966 (inactive) and 0.92 (inactive)
same,fold change,[11]; [28],0.937 and 0.652 and 1.46
same,cell count,[11]; [29],11000 and 8640 and 10100
same,cell count,[11]; [30],10100 and 8940 and 11000
same,outcome,[23],inactive
same,z-score,"[25]; MELAS cybrid survival, CellTiter-Glo 48 h, stronger effect = higher value",-0.379 (inactive)
same,z-score,"[25]; Rieske KO mouse fibroblast survival, CellTiter-Glo 72 h",-0.277
same,luciferase signal,[13],44 AU (inactive)
same,z-score,[24],0.355 (inactive) and 1.75 (inactive) and 0.67 (inactive)
